PubChem BioAssay AID504329 (Southern Research Specialized Biocontainment Screening …, 2011)
The campaign covered roughly 340,000 compounds. About 1,000 (0.29%) were called active. Not all results are given here. Results with a measured potency or affinity are listed apart. Values without a mark were called inactive. Cut-off read from the data, not from the text of the source: inconclusive = inhibition above about 27% without an active follow-up result; inactive = below that.

Assay: H1N1 influenza NS1A inhibitors, functional cell based assay (AID 504329)
Conditions: percent inhibition, at 12.5 µM, active compounds read high

SMILES	inhibition [%]
Nc1ccc2nc(-c3cccc(-c4nc5ccc(N)cc5[nH]4)n3)[nH]c2c1	16.6
Nc1ccc2cn[nH]c2c1	0.77
O=C(OCCn1c(=S)sc2ccccc21)c1ccccc1	-0.85
O=C(c1ccccc1)c1ccc(C(=O)N2CCOCC2)cc1	2.77
CC(=O)Nc1ccc(NC(=O)CSc2nnc(-c3cccnc3)o2)cc1	-1.5
O=C(CSc1nnc(-c2cccnc2)o1)Nc1ccccn1	19
CCOC(=O)C1CCCN(c2c(NCCc3ccc(S(N)(=O)=O)cc3)c(=O)c2=O)C1 (stereo not given)	-1.2
Cc1ccc2c(CN(C)Cc3ccc(OC(F)F)cc3)cc(=O)oc2c1C	-13.7
CN(Cc1nccs1)C(=O)C1CCC(=O)N(Cc2ccccc2F)C1 (stereo not given)	-7.1
COc1cccc(/C=C2\SC(=S)N(CCC(=O)N3CCCCC3)C2=O)c1	-7.67
COc1cccc(/C=C2\SC(=S)N(CCCC(=O)N3CCCCC3)C2=O)c1	13.4
S=c1[nH]c(-c2ccccc2)cs1	-8.02
S=c1[nH]cnc2scc(-c3ccccc3)c12	2.25
CCn1cc(C(=O)NCc2ccc(OC)cc2)c(=O)c2ccc(C)nc21	-3.98
O=C(NCCc1ccccc1)C(=O)NCC1CCCN1S(=O)(=O)c1ccccc1 (stereo not given)	-2.99
N#C/C(=C/C1=C(N2CCOCC2)C(=C/c2ccc(Cl)cc2)/CC1)C(=O)Nc1ccccc1F	-12.3
N#C/C(=C\C1=C(N2CCOCC2)C(=C\c2ccc(Cl)cc2)/CC1)C(=O)Nc1ccccc1F	8.68
CCN(CC)c1ccc(/C=C2\CCC(/C=C(/C#N)C(=O)Nc3ccccc3F)=C2N2CCOCC2)cc1	-9.82
CCN(CC)c1ccc(/C=C2\CCC(/C=C(\C#N)C(=O)Nc3ccccc3F)=C2N2CCOCC2)cc1	-0.77
CCOc1cccc(C2C(C(=O)c3ccc(C)o3)=C(O)C(=O)N2c2nnc(C)s2)c1 (stereo not given)	3.08
CC1(c2ccccc2)NC(=O)N(NC(=O)COC(=O)c2cc(Br)ccc2O)C1=O (stereo not given)	-5.16
O=C(NCCN1CCCCC1)c1ccc(Cl)nc1Cl	-3.64
Cc1ccc(S(=O)(=O)Nc2ccc(O)c3cccnc23)cc1	-4.48
Cc1ccc(S(=O)(=O)Nc2cccc3ncccc23)cc1	-4.33

SMILES	inhibition [%]
Cc1ccc(S(=O)(=O)Nc2cc(Cl)c(O)cc2C)cc1	6.58
Cc1ccc(S(=O)(=O)Nc2cccc3cccnc23)cc1	-11
Cc1nn(-c2ccccc2)c(C)c1/C=C/C(=O)OCC(=O)Nc1ncc(Cl)cc1Cl	-0.68
CCc1ccc2[nH]c(C)c(CN3CCCCCC3)c(=O)c2c1	6.48
Cc1ccc(NC(=O)CSc2nnc(-c3ccco3)o2)cc1	5.76
Cc1cc(NC(=O)CSc2nnc(-c3ccccc3)o2)no1	14
O=C(O)c1ccc(N(c2ccccc2)c2ccccc2)cc1	-2.79
Nc1ccc(-c2ccccc2)cc1	-0.13
Cc1ccc(C(=O)Nc2ccc(N3CCN(C(=O)c4ccco4)CC3)cc2)cc1	-1.89
S=C1NC2(CCCCC2)N=C1c1ccccc1	-4.42
S=C1NC2(CCCCCC2)N=C1c1ccccc1	6.12
CC(=O)Nc1nonc1-c1nc2ccccc2n1CC1CC1	6.72
O=C(CSc1nnc(SCc2ccc(Cl)cc2)s1)N/N=C/c1ccc(C(=O)O)cc1	-0.08
CC1CCN(S(=O)(=O)c2ccc3c(c2)N(CC(=O)N(C)Cc2ccco2)C(=O)CO3)CC1	3.45
N#C/C(=C/c1cn(-c2ccccc2)nc1-c1cccc(OCc2ccccc2)c1)C(=O)NCCCn1ccnc1	-3.98
O=C(NCCCn1ccnc1)c1cn(-c2ccccc2)nc1-c1ccc(F)cc1	6.07
CCCOc1cccc(-c2nn(-c3ccccc3)cc2/C=C(\C#N)C(=O)NCCCn2ccnc2)c1	1.02
CCOc1cccc(-c2nn(-c3ccccc3)cc2/C=C(/C#N)C(=O)NCCCn2ccnc2)c1	6.31
CC(C)C(=O)Nc1cccc(C(=O)Nc2cc([N+](=O)[O-])ccc2F)c1	-8.76
COc1ccc(C(=O)O/N=C(\N)c2ccc(Cl)cc2)cc1	2.64
CN1CCCN(C(=O)CNC(=O)c2ccccc2F)CC1	-1.28
Cc1c(C(C)(C)C)sc(=NC(=O)c2ccccc2O)n1C	-24.8
Nc1[nH]c(N=NC(=O)c2ccccc2)c2ccccc12	19
Nc1[nH]c(N=NC(=O)c2ccc(Cl)cc2)c2ccccc12	10.9

SMILES	inhibition [%]
CC(=O)N=Nc1[nH]c(N)c2ccccc12	-6.73
Nc1[nH]c(N=NC(=O)c2ccc(F)cc2)c2ccccc12	12.2
Cc1ccc(N2CC(C(=O)Nc3nc4ccc(S(C)(=O)=O)cc4s3)CC2=O)cc1 (stereo not given)	-4
COc1cc(C(=O)NCc2ccccc2)ccc1OC(F)F	2.29
Cc1ccc(NC2=CC(=O)C(=O)c3ccccc32)c(C)c1	-11
Cc1cccc(NC2=C/C(=N/S(=O)(=O)c3cccs3)c3ccccc3C2=O)c1	22.8
Cc1ccc(S(=O)(=O)/N=C2\C=C(NS(=O)(=O)c3ccccc3)C(=O)c3ccccc32)c(C)c1	10.6
Cc1ccc(NC2=C/C(=N/S(=O)(=O)c3cccs3)c3ccccc3C2=O)cc1	2.95
O=C1C=C(Nc2ccccc2)c2ccccc2C1=O	-0.21
O=C1C=C(Nc2ccc(O)cc2)C(=O)c2ccccc21	24.1
O=S(=O)(/N=C(/Nc1ccccc1)c1ccccc1)c1cccs1	-0.58
Cc1ccc(NC2=C/C(=N/S(=O)(=O)c3cccs3)c3ccccc3C2=O)cc1C	-0.69
O=C(C1CC(=O)N(c2ccc(F)cc2)C1)N1CCC(c2nc3ccccc3[nH]2)CC1 (stereo not given)	-1.46
COc1ccc(-c2cc(C(=O)Nc3ccc(F)cc3F)no2)cc1	-13.1
CC(C)n1nnnc1SCC(=O)NNC(=O)C1CCCCC1	-0.25
COC(=O)[C@@H]1C[C@@]2(O)[C@@H](O)[C@@H](O)[C@@H](O)C[C@H]2N1CC1CCCCC1	-4.19
CCCCn1c(N)c(N(C(=O)CSc2nnnn2-c2ccccc2C)C2CCCC2)c(=O)[nH]c1=O	-10.4
CC1CC(C)CN(C(=O)COc2ccc([N+](=O)[O-])cc2Cl)C1 (stereo not given)	0.5
CSCCC(NC(=O)c1ccccc1)C(=O)OCC(=O)Nc1ccc(C)c(Cl)c1 (stereo not given)	0.6
COc1ccc(OCc2nnc(SCC(N)=O)n2-c2ccccc2OC)cc1	-0.95
O=[N+]([O-])c1cc(Cl)c(O)c2ncccc12	-6.45
Oc1ccc2ccccc2c1CN1CCN(c2ccccc2)CC1	0.87
O=S(=O)(c1ccc(Cl)cc1)N1CCN(Cc2ccc(O)c3ncccc23)CC1	19.8
c1ccc(N2CCN(Cc3ccnc4ccccc34)CC2)cc1	-0.44

SMILES	inhibition [%]
O=[N+]([O-])c1cc2c(cc1CN1CCN(c3ccccc3)CC1)OCO2	1.15
Oc1ccc(COCc2ccccc2)c2cccnc12	22.4
COc1ccc(C2C(C(=O)Nc3cc(C)on3)c3ccccc3C(=O)N2C)cc1 (stereo not given)	7.42
CCCCNS(=O)(=O)c1cc(-c2nn(C)c(=O)c3ccccc23)ccc1C	-6.29
CC(=O)N1N=C(c2ccc(Br)cc2)OC12CCCC2	-0.33
C=CCSc1nc(N)c(C(=O)Nc2ccccc2OC)cc1C(=O)Nc1ccccc1	6.7
COc1ccccc1NC(=O)c1c(N=Cc2c(O)ccc3ccccc23)cnn1C	15.2
Cc1cc(OCC(=O)OCC(=O)N2CCc3ccccc3C2)ccc1Cl	-4.55
Cc1ccc(C2Nc3ccccc3NC3=C2C(=O)CC(C)(C)C3)c(O)c1 (stereo not given)	-4.27
Cc1ccc(NN=C2C(=O)OC(C)(C)OC2=O)c(C)c1	-14.3
O=C(c1ccccc1F)N1CCN(C(=O)C(c2ccccc2)c2ccccc2)CC1	6.85
O=c1ccc(Cl)nn1-c1ccccc1	-0.77
CSCCC(NC(=O)COc1ccccc1)C(=O)N1CCCCC1 (stereo not given)	0.87
CC(=O)c1ccc(S(=O)(=O)NCCCC(=O)N(C)Cc2ccc3c(c2)OCO3)cc1	-23.5
Cc1cc(NC(=O)CC#N)n(-c2nc3ccccc3[nH]2)n1	-16.5
CCOC(=O)C(=O)Nc1cc(C)nn1-c1nc2ccccc2[nH]1	11.3
CCCOc1ccc(C(C)=O)cc1CSc1nc(O)cc(=O)[nH]1	4.86
COc1ccc(C(=O)NCC(=O)N2CCN(C(=O)c3ccco3)CC2)cc1	-3.4
O=C(COc1c(Br)cc(Br)cc1Br)N/N=C/c1ccco1	-0.44
CN(C)CCCNc1c2ccccc2nc2ccccc12	-0.82
CN(C)CCCNC(=O)c1ccc(-c2ccccc2)cc1	-6.67
CN(C)CCCNC(=O)c1ccccn1	-2.43
COc1cc(NCc2ccccc2O)c2ncccc2c1	-8.87
